According to PubChem BioAssay (NCI):
This is part of a sample that, as a whole, favours compounds with a hit. Of some 79,000 tested, about 15% had one in any assay. The source made the active and inactive calls. No stated cut-off is given here; in the data, active means growth inhibition above about 70%; inactive means the rest. *1 amine or outer side, *2 acyl side, *3 side chain or, on linkers, in order; H or OH if unused. Where a SMILES comes first, the peptide text is derived from it. [ ]: non-standard residue; d: D form. The star is where a group is joined. X17 = CC(=O)N(C)SCC(N[*:1])C(=O)[*:2]; Fmoc = O=C(OCC1c2ccccc2-c2ccccc21)*; For = O=C*

Columns and labels:
[1] = NCI Yeast Anticancer Drug Screen. Data for the rad50 strain (AID 155);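 further: 0% = growth of vehicle-only cultures of the same strain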; settings: S. cerevisiae rad50 strain growth inhibition; at 50.0 µM; stronger effect = higher value
In short: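 Compounds were tested on a yeast strain with an engineered DNA damage repair alteration; the reported value is growth inhibition normalised to vehicle treatment.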

[2] = NCI Yeast Anticancer Drug Screen. Data for the mec2-1 strain (AID 157); settings: S. cerevisiae mec2-1 strain, at 50.0 µM, stronger effect = higher value
In short: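 Compounds were applied to mec2-1 yeast cells. Their growth was then compared with that of vehicle-treated cultures to give growth inhibition.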

[3] = NCI Yeast Anticancer Drug Screen. Data for the sgs1 mgt1 strain (AID 161);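 further: 0% = growth of cultures given vehicle only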; settings: S. cerevisiae sgs1 mgt1 strain, at 50.0 µM, stronger effect = higher value
In short: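 Growth of a repair-deficient yeast mutant was monitored after compound treatment and expressed as inhibition relative to vehicle-treated cultures.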

[4] = NCI Yeast Anticancer Drug Screen. Data for the cln2 rad14 strain (AID 165);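 further: 0% = growth equal to vehicle treated cultures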; settings: S. cerevisiae cln2 rad14 strain, at 50.0 µM, stronger effect = higher value
In short: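 Strain: cln2 rad14 yeast, altered in cell cycle control and DNA damage repair. Read-out: growth inhibition vs vehicle.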

[5] = NCI Yeast Anticancer Drug Screen. Data for the bub3 strain (AID 167); settings: S. cerevisiae bub3 mutant strain, at 50.0 µM, stronger effect = higher value
In short: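 Growth of a checkpoint-deficient yeast mutant is measured after compound exposure. Values represent inhibition relative to vehicle.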

[6] = NCI Yeast Anticancer Drug Screen. Data for the mlh1 rad18 strain (AID 175); settings: S. cerevisiae mlh1 rad18 strain growth inhibition; at 50.0 µM; stronger effect = higher value
In short: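 A repair-deficient yeast strain is exposed to test compound, and growth is scored relative to vehicle-treated controls.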

Measured: growth inhibition

COc1ccc(N2C(=O)C3c4[nH]c5ccccc5c4C4CCCCCCCCCCC4C3C2=O)cc1 (stereo unspecified)
inactive: [1] 9.95% | [2] -19.6% | [3] -3.2% | [4] -65.3% | [5] -26.4% | [6] -4.2%

CC(=O)N(CCCc1ccccc1)C(C)(C)C
inactive: [1] 5.95% | [2] 5.3% | [3] -3.05% | [4] -22.1% | [5] 2.25% | [6] 6.15%

c1ccc2c(c1)OCCOCCOc1ccccc1OCCO2
inactive: [1] -3.6% | [2] 0.4% | [3] 0.95% | [4] 17.8% | [5] -6.5% | [6] -3.65%

COCC12CCC(OC)C34C5CC6(O)C(OC)CC(OC(C)=O)(C5C6OC(=O)c5ccccc5)C(C(OC)C13)C4N(C)C2 (stereo unspecified)
inactive: [1] -24.5% | [2] -23.8% | [3] -26.5% | [4] -8.9% | [5] -1.45% | [6] -77.5%

CC(=O)Nc1ccc(S(=O)(=O)N=S(C)C)cc1
inactive: [1] -10.8% | [2] -9.05% | [3] -24.9% | [4] -21.6% | [5] -40% | [6] 13.8%

COC(=O)Nn1c(C)c(C(=O)Nc2ccc(OC)cc2)c(C(=O)OC)c1C
inactive: [1] 32.6% | [2] -16% | [3] 14.3% | [4] 2.8% | [5] 10.2% | [6] 21.6%

NC(=O)ON=C1CCN(Cc2ccccc2)CC1
inactive: [1] 30.4% | [2] 15.4% | [3] 10.7% | [4] 18.9% | [5] 10.2% | [6] 21.4%

Cc1c(C(=O)CC(=O)C(=O)Nc2cccc(C(F)(F)F)c2)[n+](=O)c2ccccc2n1[O-]
inactive: [1] 45.8% | [2] 43.1% | [3] 28.6% | [4] 14.2% | [5] 38.4% | [6] 31.6%

Cc1ccc(C(=O)N(C(C)C)C(C)C)cc1N=NN(C)C
inactive: [1] -10% | [2] -30.6% | [3] -31.1% | [4] 12.2% | [5] -20.6% | [6] -23.7%

O=C(CCC1CCCCC1)OCC1CCCO1 (stereo unspecified)
inactive: [1] 42.1% | [2] 20.9% | [3] 41.1% | [4] 3.75% | [5] 24.6% | [6] 48.1%

Cc1cc2nnnn2c2ccccc12
inactive: [1] -30.1% | [2] -20.6% | [3] -17.1% | [4] -2.35% | [5] -6.8% | [6] -19.8%

COC(=O)c1c2c(cc3c1CC1(C3)Cc3cc4c(c(C(C)=O)c3C1)CCC4)C=CC2 (stereo unspecified)
inactive: [1] 0.15% | [2] -12.3% | [3] -26.1% | [4] 1.35% | [5] -5.75% | [6] -22.6%

COC(=O)/C(C)=C1\C=C(C)CC(C)(C)C1
inactive: [1] -4.3% | [2] -25.1% | [3] -10.6% | [4] 1% | [5] -23.9% | [6] -2.3%

CCCCCCCCCCCCCCCC(=O)Nc1ccc(C(=O)C[n+]2ccc3c(NC(=O)CCC(=O)OC)cccc3c2)cc1
inactive: [1] 3.4% | [2] -12.2% | [3] 3% | [4] -0.95% | [5] 8.55% | [6] -10.6%

Cc1ccc(/C=C/C(=O)C(C)(C)CN2CCCCC2)cc1
inactive: [1] 35.6% | [2] -9.05% | [3] 25.1% | [4] 14.3% | [5] 10% | [6] 17.9%

CCOC(=O)C1=C(Nc2cccc3ccccc23)OC/C1=N\NC(=O)c1ccccc1O
inactive: [1] 24.2% | [2] 28.6% | [3] 20.3% | [4] 14.8% | [5] 27.8% | [6] 12.8%

O=C(Cc1ccccc1)NN(Cc1ccccc1)Cc1ccccc1
inactive: [1] -14.8% | [2] -0.85% | [3] -2.95% | [4] -10.8% | [5] 23.9% | [6] 0.5%

CCCCCCOC(=O)c1ccccc1Cl
inactive: [1] 5.75% | [2] 9.35% | [3] -3.05% | [4] -16.9% | [5] 26.4% | [6] 34.2%

Cc1ccc(S(=O)(=O)NN=C2CCCCC2)cc1
inactive: [1] -3.45% | [2] -11.4% | [3] -1.3% | [4] -19.4% | [5] -14.5% | [6] -11.8%

CC(=O)N(C)SCC(NC(=O)C(Cc1ccccc1)NC(=O)OCC1c2ccccc2-c2ccccc21)C(=O)NC(Cc1ccccc1)C(=O)NC(Cc1cn(C=O)c2ccccc12)C(=O)NC(CCCCNC(=O)OCC1c2ccccc2-c2ccccc21)C(=O)NC(C(=O)NC(CSN(C)C(C)=O)C(=O)NC(C(N)=O)C(C)O)C(C)O (stereo unspecified) (Fmoc-F[X17]FW(For)K(Fmoc)T[X17]T-NH2; configuration not given here)
inactive: [3] 65.1%
active: [1] 86.7% | [2] 81.3% | [4] 82.2% | [5] 82.2% | [6] 84%

CC(CO)NCc1ccccc1 (stereo unspecified)
inactive: [1] -18.2% | [2] -14.9% | [3] -1.95% | [4] 3.95% | [5] -29.6% | [6] 3.95%

CCOc1ncnc2ccc(Cl)cc12
inactive: [1] -8.65% | [2] -3.7% | [3] -4.45% | [4] -18.1% | [5] 0.65% | [6] 0%

CC(=O)Oc1cc(C)c2c(c1C)C1OC(=O)C(C)C1CC2 (stereo unspecified)
inactive: [1] 12.6% | [2] -12.7% | [3] 18.6% | [4] 16.3% | [5] 4.8% | [6] 17.1%

CC(=O)CC(=O)N1CCCC(C)C1 (stereo unspecified)
inactive: [1] -2.85% | [2] -40.8% | [3] -38.5% | [4] 9.1% | [5] -10.9% | [6] 1.3%

CCCc1cc2c3c(c(=O)oc2cc1O)CCCCC3
inactive: [1] -17.9% | [2] 19.4% | [3] 4.7% | [4] -22.5% | [5] -9.8% | [6] -14.3%

CCOC(=O)c1cn2c(nc1=O)N[C@H]1CCCC[C@@H]12
inactive: [1] 37.8% | [2] 11.1% | [3] 0.4% | [4] -2.45% | [5] 8.4% | [6] -1%

CCCCCCCSC#N
inactive: [1] -7.6% | [2] 20.9% | [3] -1.9% | [4] -22.4% | [5] 9.75% | [6] 29.6%

CCOc1ccc(N=C(NC(=O)c2ccccc2)SC)cc1
inactive: [1] -5.9% | [2] -0.7% | [3] -0.15% | [4] 23.3% | [5] 10.1% | [6] 0.65%

CN1CCN(CCN2C(=O)c3ccccc3C2=O)CC1
inactive: [1] -12.3% | [2] 2.65% | [3] -10.5% | [4] -15% | [5] -10.8% | [6] -43.8%

O=C(NNC(=O)Nc1ccccc1)Nc1ccccc1
inactive: [1] -0.8% | [2] -16.7% | [3] -0.95% | [4] -12.9% | [5] -3.2% | [6] -7%

CC1=COCCO1
inactive: [1] -9.9% | [2] -9.35% | [3] -9.35% | [4] 6.85% | [5] 12.7% | [6] 0.5%

CCc1cccc(C(C)C)c1NC(=O)C(=O)C1C(=O)Nc2ccccc2S1=O (stereo unspecified)
inactive: [1] -3.95% | [2] -13.6% | [3] -16.9% | [4] -11.2% | [5] 2.4% | [6] -29.1%

CCCCCCNC(=O)C1=C(C)NC(C)=C(C(=O)NCCCCCC)C1
inactive: [1] 4.9% | [2] 1.35% | [3] -6.4% | [4] -24.9% | [5] 6.8% | [6] -42.2%

COS(=O)(=O)OC1(SC)C=C(c2ccccc2)SS1 (stereo unspecified)
inactive: [2] 28.1% | [3] 29.2% | [4] 9.5% | [5] 20.3%
active: [1] 73% | [6] 72.6%

CCOC(=O)NC(S(=O)(=O)O)S(=O)(=O)O
inactive: [1] 0.6% | [2] 9.8% | [3] -25.1% | [4] -9.8% | [5] 16.1% | [6] 18.5%

O=C1NC(=S)N/C1=C/c1ccc2c(c1)CCC2
inactive: [1] 13.9% | [2] -20.2% | [3] 20.6% | [4] 12.4% | [5] 31.8% | [6] 12.7%

CCC(=O)Oc1ccccc1OC(=O)CC
inactive: [1] 35.9% | [2] 18.3% | [3] 21% | [4] 11.6% | [5] 1.9% | [6] 45.2%

CC1SC2(C(=O)N(CN3CCCCC3)c3ccccc32)N(c2ccccc2)C1=O (stereo unspecified)
inactive: [1] 15.4% | [2] -0.45% | [3] -30.9% | [4] -0.8% | [5] 3.9% | [6] -0.1%

CC(=O)CC(=O)OC(C)OC(=O)CC(C)=O
inactive: [1] -2.1% | [2] -13.4% | [3] -11.4% | [4] -2.5% | [5] -0.7% | [6] 0.25%

COc1ccc2nc(-c3ccccc3)cc(OCC(=O)O)c2c1
inactive: [1] -30.2% | [2] 21.2% | [3] -7.5% | [4] -13.1% | [5] 10.1% | [6] -15.8%

CCCCC1NC(=O)OC1=O (stereo unspecified)
inactive: [1] -23.6% | [2] -31.4% | [3] -11.2% | [4] 1.9% | [5] -20.2% | [6] -33.4%
